Most compounds without a hit are left out; they make up all but 4% or so of the library.
esBAF inh: Bmi1 luciferase reporter increase in mESCs, primary screen, esBAF inhibitor project, mouse ES cells, Bmi1 luciferase knock-in, single point; 24 h; 100% = twice the neutral-well signal; reporter increase, % at 12.5 µM; 350,000 compounds, 2% hits; in the data active = activation above about 40%; inconclusive = no clear call, values can overlap the other calls;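 note: 0% = median of the plate's neutral control wells and 100% = double that signal; a rise in the Bmi1 reporter signal indicates esBAF inhibition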
MITF TRPM1 HTS: activators of MITF-driven TRPM1 promoter reporter, primary screen, cell-based, SK-MEL-5, luciferase, single point; SK-MEL-5 TRPM1-promoter luciferase, 24 h; % of positive control, neutral wells = 0; activation, % at 12.5 µM; AID 588334, 2011; 300,000 compounds, 0.75% hits;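 active = mean activation of at least 80% with every replicate also reaching 80%; inconclusive = mean reaches 80% but some replicate falls short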;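 note: 0% = neutral control wells and 100% = parthenolide positive control wells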
TRPM1 prom inh: inhibitors of MITF-dependent TRPM1 promoter reporter, primary screen, cell-based, SK-MEL-5, single point, luciferase | SK-MEL-5 TRPM1 promoter luciferase, 24 h | inhibition, % at 12.5 µM | 330,000 compounds, 0.83% hits;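 active = mean inhibition across replicates of 60% or more, whatever share of single replicates reaches that level; inconclusive = some that reach 60%, reason not given; inactive = mean inhibition across replicates below 60%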
PAX8 reporter: inhibitors of PAX8-driven TPO luciferase reporter, primary screen, RMG-I cells, single concentration; SteadyGlo, 24 h; inhibition, % at 12.6 µM; 360,000 compounds, 1.2% hits;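 active = mean replicate inhibition at least 60% with every replicate also reaching 60%; inconclusive = only one of the two criteria is met; inactive = mean below 60% and not all replicates reaching 60%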;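 note: luciferase light reporting Pax8 driven TPO promoter activity; plate controls were median of neutral control wells for no effect and mitoxantrone controls for full effect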
EWS-Fli inh: EWS/Fli-driven NR0B1 reporter inhibitors, primary screen, A673 cells, NR0B1 luciferase, luminescence, MLPCN library; inhibition, % at 12.6 µM; 350,000 compounds, 0.67% hits; viability-normalised;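 active = mean inhibition of at least 50% after viability correction, with every replicate also passing that limit; inconclusive = mean reaches 50% but only one of two replicates passes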;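 note: firefly luciferase signal divided by Alamar Blue viability fluorescence both relative to DMSO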
Wnt act: Wnt/beta-catenin pathway activators, primary screen, cell-based, plate reader, single point; Wnt/beta-catenin reporter cell assay, activator; activation, % at 9.35 µM; 300,000 compounds, 1.2% hits; in the data active = activation above about 30%, passing the limit was not always enough; inconclusive = no clear call, values can overlap the other calls;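 note: 0% = neutral control wells and 100% = positive control wells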
Numbers without * were called inactive; ? = inconclusive; nt = no result given.

SMILES	esBAF inh	MITF TRPM1 HTS	TRPM1 prom inh	PAX8 reporter	EWS-Fli inh	Wnt act
C/C(=N/NC(=O)c1cccs1)c1cccc(NC(=O)C2CC2)c1	38	22	-23	nt	nt	nt
CC(C)Cc1ccc(-c2cc3nc(NCCc4ccc(S(N)(=O)=O)cc4)ccn3n2)cc1	92*	nt	nt	-92	-96	2
COCCNC(=O)C[C@H]1CC[C@H]2[C@H](COc3ccc(NC(C)=O)cc3C(=O)N2C)O1	-4	nt	nt	-31	-8	nt
O=C(/C=C/c1ccccc1[N+](=O)[O-])c1ccccc1Br	18	8	-10	78*	54*	13
C[C@@H]1CCCCO[C@@H](CN(C)C(=O)Nc2ccc(C(F)(F)F)cc2)[C@H](C)CN([C@H](C)CO)C(=O)c2cc(NC(=O)Nc3ccccc3)ccc2O1	6	nt	nt	63*	-11	nt
CCNC(=O)C[C@@H]1CC[C@@H]2[C@H](COC[C@H](O)CN2C(=O)Nc2ccc3c(c2)OCO3)O1	44*	nt	nt	-83	-98	nt
Cc1ccc(S(=O)(=O)N(C)C[C@H]2Oc3ccc(NC(=O)CCN4CCOCC4)cc3CC(=O)N([C@@H](C)CO)C[C@@H]2C)cc1	6	nt	nt	-2	-5	nt
N#Cc1ccccc1NC(=O)COC(=O)c1ccc2c(c1)OCCO2	5	-9	10	nt	nt	nt
Cc1ccc(S(=O)(=O)N[C@H]2C=C[C@H](CC(=O)NCCN3CCCCC3)O[C@@H]2CO)cc1	-4	nt	nt	1	-2	nt
Cc1noc(C)c1NC(=O)N(C)C[C@H]1Oc2c(NC(=O)CCCCCC(=O)Nc3ccccc3N)cccc2C(=O)N([C@@H](C)CO)C[C@H]1C	nt	nt	nt	-11	0	nt
c1ccc(Cn2ncc3c(N4CCCCC4)ncnc32)cc1	8	19	-16	nt	nt	nt
C[C@@H]1CN([C@H](C)CO)C(=O)c2cc(NS(=O)(=O)c3cn(C)cn3)ccc2O[C@H]1CN(C)Cc1ccc(C(=O)Nc2ccccc2N)cc1	0	nt	nt	nt	-1	nt
COc1cccc(-c2ccc3c(c2)[C@@H]2[C@@H](CCN2C(=O)CC2CC2)[C@H](CO)N3C)c1	4	nt	nt	67*	-4	nt
Cc1cc(NC(=O)c2ccc(N3CCCC3)c([N+](=O)[O-])c2)no1	nt	0	-3	-14	-14	16
CC(=O)c1c(C)[nH]c(C(=O)Nc2nc(-c3ccc(Cl)cc3)cs2)c1C	nt	-4	5	-23	nt	-2
C[C@@H]1CCCCO[C@H](CN(C)S(=O)(=O)c2ccc(Cl)cc2)[C@H](C)CN([C@@H](C)CO)C(=O)c2cc(NC(=O)Nc3ccc(F)cc3)ccc2O1	2	nt	nt	70*	5	nt
O=[N+]([O-])c1ccc(C(=S)N2CCCC2)cc1	4	-6	8	-6	6	37*
COc1ccc(/C=N/NC(=O)c2cccs2)c2ccccc12	56*	70	-74	-135	-96	6
CC(C)CC#Cc1cnc2c(c1)C(=O)N([C@@H](C)CO)C[C@@H](C)[C@H](CN(C)Cc1ccccc1C(=O)O)O2	-1	nt	nt	nt	2	nt
Clc1ccc(Cn2nnc(-c3ccc(CN4CCOCC4)cc3)n2)cc1	52*	nt	-11	12	nt	-10
C=C1C(=O)[C@]23C[C@H]1CC[C@H]2[C@]1(C)[C@@H](O)CC[C@@](C)(C(=O)O)[C@H]1C[C@@H]3O	16	nt	nt	?	11	-5
C[C@@H]1CN([C@H](C)CO)C(=O)c2cc(NC(=O)CCCCCC(=O)Nc3ccccc3N)ccc2O[C@H]1CN(C)C(=O)NC1CCCCC1	nt	nt	nt	17	-2	nt
Cc1ccc(-c2csc(NC(=O)c3ccno3)n2)cc1	60*	36	-34	-137	nt	15
Cc1nc(NC(=S)NC(=O)c2ccccc2)sc1C	45*	57	-52	-104	-93	1
Cc1cccc(CN2C(=O)/C(=C\c3ccc(C(=O)NCCN4CCOCC4)cc3)Sc3ccccc32)c1	-5	-2	-2	nt	nt	nt
SMILES	esBAF inh	MITF TRPM1 HTS	TRPM1 prom inh	PAX8 reporter	EWS-Fli inh	Wnt act
CC(=O)N1[C@H](CO)[C@H](c2ccc(C3=CCCC3)cc2)C12CN(C(=O)C1CC1)C2	nt	nt	nt	-7	2	nt
N#C/C(=C/c1ccc(OC(=O)c2ccc(Br)s2)cc1)c1nc2ccccc2[nH]1	83*	68	-61	-73	-43	9
Cn1c(SCc2ccccc2)nnc1-c1cccs1	59*	?	-77	nt	nt	nt
COc1ccccc1N1CCN(/N=C/C(Cl)=C/c2ccccc2)CC1	nt	nt	-39	-139	-92	45*
OC[C@H]1[C@@H](c2ccc(C#CC3CC3)cc2)[C@@H]2CN(CCC(F)(F)F)CCCCN12	nt	nt	nt	-6	-1	nt
C[C@H]1CN([C@@H](C)CO)C(=O)c2cc(-c3cccc(C(=O)N(C)C)c3)cnc2O[C@@H]1CN(C)S(=O)(=O)c1ccccc1	-2	nt	nt	8	-45	nt
FC(F)(F)c1nnc2c(Sc3ccccn3)nc3ccccc3n12	63*	-44	46	114*	nt	28
C[C@@H]1CN([C@@H](C)CO)C(=O)c2cc(NC(=O)CCN3CCOCC3)ccc2O[C@@H]1CN(C)Cc1ccc2c(c1)OCO2	-4	nt	nt	-23	8	nt
O=C(Nc1ccccn1)c1ccc(COc2ccccc2Cl)o1	64*	nt	-49	-103	nt	5
COc1cccc(S(=O)(=O)N[C@@H]2CC[C@H](CCN)O[C@@H]2CO)c1	-4	nt	nt	-2	-5	nt
NC(=S)Nc1ccc2c(c1)OCO2	nt	3	2	-5	-13	4
Cc1cc(C)c(C)c(OCC(=O)O/N=C(\N)c2ccncc2)c1	-2	18	-16	-5	11	5
CS(=O)(=O)c1nc(S(=O)(=O)c2ccc(Cl)cc2)c(N2CCOCC2)s1	4	-73	67*	12	17	-3
C=CCn1cnc2c(nnn2-c2ccc(OC)c(OC)c2)c1=O	nt	4	-5	-29	7	-3
COc1cccc(OCc2cc(C(=O)N3CCNC(=O)C3Cc3ccccc3)no2)c1 (centres undefined)	51*	58	-58	-96	-36	7
COc1ccc(OCC(=O)N2CCc3ccccc32)c([N+](=O)[O-])c1	54*	nt	nt	-48	-64	-1
O=C(C[C@@H]1CC[C@H]2[C@@H](COC[C@H](O)CN2Cc2ccc(Oc3ccccc3)cc2)O1)N1CCc2ccccc2C1	-5	nt	nt	106*	31	nt
COc1ccc(-c2nc(CS(=O)(=O)CC(=O)Nc3ccc(Cl)cc3)c(C)o2)cc1	66*	14	-12	-31	-24	-2
O=C(CSC(=S)N1CCCC1)c1ccccc1	-10	51	-46	nt	8	45*
Cc1ccc(O)c(N=CC2=C(O)c3ccccc3C2=O)c1	78*	37	-34	-92	nt	117*
C[C@H]1CN([C@@H](C)CO)C(=O)c2cccc(NS(=O)(=O)c3ccc(F)cc3)c2O[C@@H]1CN(C)S(=O)(=O)c1ccc(F)cc1	3	nt	nt	0	-8	nt
COc1ccccc1-c1cnc2c(c1)C(=O)N([C@H](C)CO)C[C@H](C)[C@H](CN(C)CC1CC1)O2	nt	nt	nt	nt	-10	nt

Screens (PubChem)
